This note sets out measurements from PubChem BioAssay (NCI).

Test systems include DU-145 prostate; K-562 leukemia; MALME-3M melanoma; MDA-MB-231 breast; RXF 393 renal; SF-268 CNS; SF-295 CNS; SF-539 CNS; UACC-257 melanoma; M14 melanoma.
Holding throughout (assay): NCI-60 one-dose screen, 48 h (100 = growth as untreated, 0 = no growth, -100 = all killed)
What all share (conditions): 10 µM unless noted

Where “and” joins values, the source holds several entries; their conditions need not be identical. Identical values can stand only once. This is part of a sample that, as a whole, favours compounds with a hit. Of some 83,000 tested, about 20% had one in any assay.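 Interpretation: 100, growth as untreated; towards 0, rising growth inhibition; 0, no net growth; 0 to -100, cell death. Compounds scoring below 10 were considered active.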 Unmarked numbers belong to inactive results. Calls of active or inactive are those of the source.

`C/C=C(\C)C(=O)N[C@H]1CC[C@]2(C)C3CC[C@@]4(C)C(CC[C@@H]4C(C)N(C)C)C3CCC2[C@H]1OC(C)=O` (stereo not given in full): the growth with DU-145 prostate was 4.99% (active); in the assay with K-562 leukemia, 18%; with MALME-3M melanoma, -68.6% (active); in the assay on MDA-MB-231 breast it was -32.3% (active); in the assay on RXF 393 renal it was -61.5% (active); in the assay with SF-268 CNS, -84.6% (active). Further, the growth in the assay on SF-295 CNS is -66.9% (active); in the assay with SF-539 CNS it was -95.7% (active); in the assay with UACC-257 melanoma, -51.3% (active); in the assay on M14 melanoma, -64.1% (active).
On to `Cc1nonc1-c1ccc2c(c1)OCO2`, for which the growth was 94.4% and 109% in the assay on DU-145 prostate; 101% with K-562 leukemia; 116% and 142% in the assay on MALME-3M melanoma; 96.8% and 110% in the assay on MDA-MB-231 breast; 96.8% and 99.4% with RXF 393 renal; 89.9% and 95% in the assay on SF-268 CNS. For the same compound, the growth with SF-295 CNS was 91.4% and 101%; in the assay with SF-539 CNS, 111% and 95.7%; with UACC-257 melanoma, 104% and 111%; with M14 melanoma, 110% and 108%.
In the case of `COC(=O)c1c2c(c(C)[n+]([O-])c1C)C(=O)C(NCCN1CCOCC1)=CC2=O`, the growth is 84.3% in the assay with DU-145 prostate; 75.6% in the assay with K-562 leukemia; -13.2% (active) in the assay on MALME-3M melanoma; 70.8% in the assay on MDA-MB-231 breast; 96.3% in the assay on RXF 393 renal; 79.3% with SF-268 CNS. For the same compound, the growth in the assay on SF-295 CNS is 82.7%; in the assay on SF-539 CNS, 89.5%; in the assay on UACC-257 melanoma it was 48.4%; in the assay on M14 melanoma, 62.9%.
For the compound `Cc1nc2cccc(NCCCCC(=O)NO)c2c(=O)n1-c1ccccc1`, the growth in the assay on DU-145 prostate is 58.1%; in the assay on K-562 leukemia, 40.9%; in the assay with MALME-3M melanoma it was 23.4%; in the assay with MDA-MB-231 breast, 77.1%; in the assay on RXF 393 renal, 49.2%; with SF-268 CNS, 74.6%. In addition, the growth was 82.9% in the assay with SF-295 CNS, 49.9% in the assay on SF-539 CNS, 42.7% in the assay on UACC-257 melanoma and 50.4% with M14 melanoma.
Consider `NCCOCCOc1ccccc1`, for which the growth was 101% in the assay with DU-145 prostate; 108% in the assay with K-562 leukemia; 97.8% in the assay with MALME-3M melanoma; 114% with MDA-MB-231 breast; 124% with RXF 393 renal; 97.8% in the assay on SF-268 CNS. Also, the growth in the assay with SF-295 CNS was 103%; in the assay with SF-539 CNS, 108%; in the assay on UACC-257 melanoma it was 106%; in the assay with M14 melanoma it was 102%.
As for `O=C(CC1(O)C(=O)Nc2ccc(Br)cc21)c1ccc(Cl)cc1` (stereo not given), the growth in the assay on DU-145 prostate is 107%; with K-562 leukemia, 98.2%; with MALME-3M melanoma, 103%; in the assay with MDA-MB-231 breast it was 98.8%; with RXF 393 renal, 96.4%; in the assay with SF-268 CNS, 97.5%. Also, the growth with SF-295 CNS is 106%; with SF-539 CNS it was 108%; in the assay with UACC-257 melanoma, 88.1%; in the assay on M14 melanoma, 99.3%.
`O=C(NNc1ccccc1)c1ncc[nH]1`: the growth was 55.8% in the assay with DU-145 prostate; 7.21% (active) with K-562 leukemia; 54.1% with MALME-3M melanoma; 81.5% in the assay on MDA-MB-231 breast; 107% in the assay with RXF 393 renal; 59.3% in the assay on SF-268 CNS. Besides, the growth in the assay with SF-295 CNS is 90.2%; with SF-539 CNS, 48.7%; with UACC-257 melanoma it was 71.5%; in the assay with M14 melanoma, 37.4%.
Regarding `O=C(CCCCCCCCC(=O)N/N=C\c1ccccc1O)N/N=C\c1ccccc1O`, the growth in the assay with DU-145 prostate was 26.7%; in the assay on K-562 leukemia it was 16.4%; in the assay with MALME-3M melanoma, 15.1%; in the assay on MDA-MB-231 breast, 38.1%; in the assay on RXF 393 renal, 31.1%; in the assay on SF-268 CNS, 14.6%. Also, the growth was 36% in the assay on SF-295 CNS, 16.7% in the assay on SF-539 CNS, 20.2% in the assay with UACC-257 melanoma and -9% (active) with M14 melanoma.
With `Cn1cc(-c2nc3c(F)cc4[nH]ncc4c3c3c2CCCC3)c(C(F)F)n1`, the growth with DU-145 prostate is 78.7%; in the assay on K-562 leukemia, 26%; with MALME-3M melanoma it was 77.1%; in the assay on MDA-MB-231 breast it was 60.2%; in the assay with RXF 393 renal, 55%; in the assay on SF-268 CNS, 61.7%. Further, the growth in the assay with SF-295 CNS was 64.7%; with SF-539 CNS, 62.3%; in the assay on UACC-257 melanoma it was 90.5%; with M14 melanoma, 53.4%.
In the case of `COc1cc(C=O)ccc1Oc1ccc([N+](=O)[O-])cc1[N+](=O)[O-]`, the growth in the assay with DU-145 prostate is 110%; with K-562 leukemia it was 97.3%; in the assay with MALME-3M melanoma it was 114%; in the assay on MDA-MB-231 breast, 104%; with RXF 393 renal, 111%; in the assay with SF-268 CNS, 102%. Moreover, the growth in the assay with SF-295 CNS is 108%; in the assay with SF-539 CNS it was 107%; in the assay on UACC-257 melanoma, 90%; with M14 melanoma it was 102%.
Turning to `CCN(CC)/C([O-])=c1\cccc\c1=C1\N=C(c2ccccc2)N=C1[n+]1ccc(-c2ccccc2)cc1`, the growth was 102% with DU-145 prostate; 96.7% in the assay on K-562 leukemia; 92.7% in the assay with MALME-3M melanoma; 100% in the assay on MDA-MB-231 breast; 104% in the assay on RXF 393 renal; 102% with SF-268 CNS. In addition, the growth in the assay with SF-295 CNS was 100%; with SF-539 CNS, 89.1%; with UACC-257 melanoma it was 92.9%; with M14 melanoma, 89.6%.
Turning to `CCOc1nc(-c2ccccc2)cc2c(O)c(C(=O)N/N=C/c3ccc(N(C)C)cc3)[nH]c(=O)c12`, the growth in the assay with DU-145 prostate is 120%; with K-562 leukemia it was 105%; in the assay with MALME-3M melanoma, 135%; in the assay on MDA-MB-231 breast it was 98.8%; with RXF 393 renal it was 123%; in the assay on SF-268 CNS, 104%. Moreover, the growth was 111% with SF-295 CNS, 99.7% with SF-539 CNS, 125% with UACC-257 melanoma and 119% with M14 melanoma.
As for `N#Cc1cc(-c2ccnc(Nc3ccc(NC(=O)CCl)cc3)n2)ccc1N1CCCC1`, the growth in the assay with DU-145 prostate was 17.1%; with K-562 leukemia, 2.55% (active); in the assay with MALME-3M melanoma, -68.5% (active); with MDA-MB-231 breast, -31.8% (active); in the assay on RXF 393 renal, -79.3% (active); in the assay with SF-268 CNS it was -8.99% (active). Besides, the growth was -26.9% (active) in the assay with SF-295 CNS, -94.4% (active) with SF-539 CNS, 3.7% (active) in the assay with UACC-257 melanoma and -40.9% (active) in the assay on M14 melanoma.
